Test results: PubChem BioAssay (Tox21)
Results filed as inconclusive are left out. Activity calls are given as the source filed them. Unless noted, calls follow the shape of the dose curve; as a rule, active = well fitted curve in the direction sought with a large enough effect in the repeat runs; inconclusive = weak or mixed curves; inactive = no such curve, though single readings can be large; an effect the other way counts as inactive or inconclusive.

Experiments:
[1] = target: Estrogen receptor (Homo sapiens) (UniProt P03372); experiment: qHTS assay to identify small molecule agonists of the estrogen receptor alpha (ER-alpha) signaling pathway in the presence of an antagonist (AID 1259383; calls by dose curve; also: top concentration of the series differs between compounds; nearly all actives have a fitted effect of over 15% in size)
Sequence of Estrogen receptor (Homo sapiens) (P03372 whole entry, looked up): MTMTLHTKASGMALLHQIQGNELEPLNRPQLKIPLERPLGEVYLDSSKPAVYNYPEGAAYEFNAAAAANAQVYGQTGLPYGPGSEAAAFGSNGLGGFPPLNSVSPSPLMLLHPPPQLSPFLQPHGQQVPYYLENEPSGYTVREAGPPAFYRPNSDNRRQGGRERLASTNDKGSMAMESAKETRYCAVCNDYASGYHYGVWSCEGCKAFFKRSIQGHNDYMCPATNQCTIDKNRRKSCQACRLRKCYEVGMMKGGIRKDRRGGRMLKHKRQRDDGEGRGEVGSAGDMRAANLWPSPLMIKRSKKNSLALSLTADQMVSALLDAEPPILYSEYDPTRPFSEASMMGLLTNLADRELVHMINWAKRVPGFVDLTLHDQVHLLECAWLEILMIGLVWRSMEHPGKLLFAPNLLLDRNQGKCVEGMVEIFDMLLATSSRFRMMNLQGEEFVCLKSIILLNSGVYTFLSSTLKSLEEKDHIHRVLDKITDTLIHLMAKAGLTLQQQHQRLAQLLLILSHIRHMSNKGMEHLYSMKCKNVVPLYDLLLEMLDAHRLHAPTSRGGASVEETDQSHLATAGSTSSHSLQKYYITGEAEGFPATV
Outline: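 ER-alpha agonism measured under antagonist challenge: 10.0nM ICI-182,780 (final) plus compound, 15 concentrations, 22hr, VM7Luc4E2 ERE-luciferase cells. Read by luminescence.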

[2] = qHTS assay to identify small molecule agonists or antagonists of the thyroid stimulating hormone receptor (TSHR) signaling pathway - wild type cell line counter screen (AID 1259384; calls by dose curve)
Outline: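 Counter screen in untransfected Hek293: compounds (15-point titration, triplicate) plus phosphodiesterase inhibitor Ro20-1724 added after 18 h plating; 30 min RT. Intracellular cAMP via competitive d2/cryptate immunoassay, 1 h incubation.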

[3] = target: Thyrotropin receptor (Homo sapiens) (UniProt P16473); experiment: qHTS assay to identify small molecule antagonists of the thyroid stimulating hormone receptor (TSHR) signaling pathway (AID 1259385; calls by dose curve; also: nearly all actives have a fitted effect of over 20% in size)
Sequence of Thyrotropin receptor (Homo sapiens) (P16473 whole entry, looked up): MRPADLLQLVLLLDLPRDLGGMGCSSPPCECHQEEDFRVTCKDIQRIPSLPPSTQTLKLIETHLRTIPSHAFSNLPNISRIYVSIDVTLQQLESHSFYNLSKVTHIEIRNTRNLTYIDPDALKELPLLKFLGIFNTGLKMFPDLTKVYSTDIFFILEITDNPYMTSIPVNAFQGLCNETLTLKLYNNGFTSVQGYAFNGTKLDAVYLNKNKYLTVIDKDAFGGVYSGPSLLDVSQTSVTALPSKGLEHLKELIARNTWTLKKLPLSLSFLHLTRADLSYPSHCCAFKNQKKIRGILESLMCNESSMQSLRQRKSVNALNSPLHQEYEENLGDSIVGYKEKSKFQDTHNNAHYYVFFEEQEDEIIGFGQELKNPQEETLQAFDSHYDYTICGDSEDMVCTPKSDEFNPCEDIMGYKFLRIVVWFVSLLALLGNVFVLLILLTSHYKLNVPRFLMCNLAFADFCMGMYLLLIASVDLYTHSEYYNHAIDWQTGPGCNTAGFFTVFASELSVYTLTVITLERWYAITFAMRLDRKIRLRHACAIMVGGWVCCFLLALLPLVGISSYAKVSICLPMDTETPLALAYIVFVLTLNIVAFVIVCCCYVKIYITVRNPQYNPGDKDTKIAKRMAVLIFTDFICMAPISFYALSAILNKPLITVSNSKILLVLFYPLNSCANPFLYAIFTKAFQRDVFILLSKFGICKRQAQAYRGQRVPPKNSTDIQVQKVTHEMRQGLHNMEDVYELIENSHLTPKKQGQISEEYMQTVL
Outline: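 Antagonist mode: compound-treated TSHR-expressing HEK293 cells were stimulated with 1.5 ng/mL TSH (final) in presence of Ro20-1724 for 30 min at RT. HTRF cAMP detection after 1 h; each compound tested at 15 concentrations, triplicate.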

[4] = qHTS assay to identify small molecule agonists of the estrogen receptor alpha (ER-alpha) signaling pathway in the presence of an antagonist - cell viability counter screen (AID 1259386);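 also: series mostly up to about 92 µM; cells exposed to compounds for 22 h at 37 °C before the viability read; nearly all actives have a fitted effect of over 30% in size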
Outline: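 Steps: 5-day stripped-FBS culture; seed and incubate 24hr; add ICI-182,780 (10.0nM final); pin 15-point compound titration; incubate 22hr at 37C; add CellTiter-Fluor at 21hr; read fluorescence.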

[5] = target: Progesterone receptor (Homo sapiens) (UniProt P06401); experiment: qHTS assay to identify small molecule agonists of the progesterone receptor (PR) signaling pathway (AID 1346784; calls by dose curve; also: nearly all actives have a fitted effect of over 30% in size)
Sequence of Progesterone receptor (Homo sapiens) (P06401 whole entry, looked up): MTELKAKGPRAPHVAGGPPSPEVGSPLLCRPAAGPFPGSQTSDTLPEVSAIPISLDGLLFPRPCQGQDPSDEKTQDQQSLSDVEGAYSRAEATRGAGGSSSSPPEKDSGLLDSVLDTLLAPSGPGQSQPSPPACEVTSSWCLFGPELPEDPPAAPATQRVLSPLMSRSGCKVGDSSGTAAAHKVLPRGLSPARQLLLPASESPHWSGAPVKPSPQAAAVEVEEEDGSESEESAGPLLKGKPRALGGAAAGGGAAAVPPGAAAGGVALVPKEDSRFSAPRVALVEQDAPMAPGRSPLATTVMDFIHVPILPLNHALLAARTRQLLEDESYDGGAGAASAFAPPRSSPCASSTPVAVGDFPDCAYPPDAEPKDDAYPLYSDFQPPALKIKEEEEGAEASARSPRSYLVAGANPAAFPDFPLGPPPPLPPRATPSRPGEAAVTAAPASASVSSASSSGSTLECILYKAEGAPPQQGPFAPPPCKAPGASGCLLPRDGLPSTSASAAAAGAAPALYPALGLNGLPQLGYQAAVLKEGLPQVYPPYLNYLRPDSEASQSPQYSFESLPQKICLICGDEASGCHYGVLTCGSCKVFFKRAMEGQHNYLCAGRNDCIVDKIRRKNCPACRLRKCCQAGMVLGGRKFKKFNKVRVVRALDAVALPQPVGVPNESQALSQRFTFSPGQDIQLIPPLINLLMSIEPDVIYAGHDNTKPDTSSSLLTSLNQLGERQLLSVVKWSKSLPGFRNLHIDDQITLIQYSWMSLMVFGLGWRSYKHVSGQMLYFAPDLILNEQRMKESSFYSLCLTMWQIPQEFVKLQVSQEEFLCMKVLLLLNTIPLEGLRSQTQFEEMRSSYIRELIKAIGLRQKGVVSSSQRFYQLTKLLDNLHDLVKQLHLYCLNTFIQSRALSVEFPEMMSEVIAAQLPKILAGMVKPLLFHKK
Outline: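 Reporter assay, GripTite PR-UAS-bla HEK 293T cells: 16 hr exposure to DMSO-dissolved compounds at 37C, 5% CO2, in steroid-depleted (2% charcoal-stripped FBS) medium; beta-lactamase measured by FRET fluorescence.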

[6] = target: Progesterone receptor (Homo sapiens) (UniProt P06401); experiment: qHTS assay to identify small molecule antagonists of the progesterone receptor (PR) signaling pathway (AID 1346795; active = well fitted inhibition curve with a large enough effect in the signal ratio in the repeat runs, not every such curve was filed as active; the % refers to the signal ratio)
Outline: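 Stimulus R5020 at 1 nM final; cells HEK293T PR-UAS-bla; medium with 2% charcoal-stripped FBS; compound exposure 16 hr at 37C, 5% CO2; detection by FRET beta-lactamase substrate, 2 hr, room temperature.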

[7] = qHTS assay to identify small molecule antagonists of the progesterone receptor (PR) signaling pathway - cell viability counter screen (AID 1346798); also: series mostly up to about 92 µM; nearly all actives have a fitted effect of over 50% in size
Outline: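 In the same plates used for the beta-lactamase readout, cell viability of compound- and R5020-treated PR-UAS-bla HEK293T cells (16 hr, 37C) was assessed by CellTiter-Glo luminescence.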

[8] = qHTS assay to identify small molecule agonists of the progesterone receptor (PR) signaling pathway - cell viability counter screen (AID 1346799; calls by dose curve; also: nearly all actives have a fitted effect of over 45% in size)
Outline: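 Multiplexed viability read: CellTiter-Glo luminescence, 30 min RT, following LiveBLAzer FRET measurement on PR-UAS-bla HEK293T cells exposed to compounds 16 hr.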

[9] = qHTS assay to identify small molecule antagonists of the TGF-beta/Smad signaling pathway - cell viability counter screen (AID 1346824); also: nearly all actives have a fitted effect of over 50% in size
Outline: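 Cytotoxicity counter-screen run in the same wells as the beta-lactamase Smad reporter read: CellTiter-Glo luminescence after 30 min at room temperature. HEK 293T SBE-bla cells had 5 hr compound exposure at 37 C with TGF-beta1 (0.25 ng/mL stock).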

[10] = qHTS assay to identify small molecule agonists of the TGF-beta/Smad signaling pathway - cell viability counter screen (AID 1346829); also: top concentration of the series differs between compounds; nearly all actives have a fitted effect of over 45% in size
Outline: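 Same-well cytotoxicity: CellTiter-Glo added after the 2 hr room-temperature beta-lactamase substrate step, luminescence measured 30 min later; cells had 5 hr of compound at 37 C.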

[11] = qHTS assay to identify small molecule agonists of the TGF-beta/Smad signaling pathway (AID 1346859; active = well fitted activation curve with a large enough effect in the signal ratio in the repeat runs, not every such curve was filed as active; the % refers to the signal ratio; also: series mostly up to about 77 µM)
Outline: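 Screening used HEK 293T SBE-bla cells at 4,000/well. Test agents: 5 hr, 37 C. Detection: FRET substrate, 2 hr RT, then excitation 405 nm with emissions at 460 and 530 nm.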

[12] = target: Thyrotropin-releasing hormone receptor (Homo sapiens) (UniProt P34981); experiment: qHTS assay to identify small molecule antagonists of the thyrotropin-releasing hormone receptor (TRHR) signaling pathway (AID 1346877; active = well fitted inhibition curve with a large enough effect in the repeat runs, not every such curve was filed as active; also: series mostly up to about 51 µM)
Sequence of Thyrotropin-releasing hormone receptor (Homo sapiens) (P34981 whole entry, looked up): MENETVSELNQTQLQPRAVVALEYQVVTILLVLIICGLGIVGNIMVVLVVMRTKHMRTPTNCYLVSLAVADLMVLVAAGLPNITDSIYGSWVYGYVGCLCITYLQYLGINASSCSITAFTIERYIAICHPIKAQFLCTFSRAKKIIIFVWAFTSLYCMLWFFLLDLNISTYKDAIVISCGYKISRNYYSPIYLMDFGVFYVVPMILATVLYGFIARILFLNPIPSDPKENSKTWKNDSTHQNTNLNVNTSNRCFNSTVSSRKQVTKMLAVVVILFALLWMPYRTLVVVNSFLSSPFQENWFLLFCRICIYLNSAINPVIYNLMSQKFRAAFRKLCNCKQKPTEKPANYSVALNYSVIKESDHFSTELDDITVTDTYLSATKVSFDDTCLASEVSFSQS
Outline: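 Human TRHR in HEK293 cells; inhibition of the intracellular calcium rise triggered by 1 nM TRH was followed by fluorescence over 3 min. Compounds were run at 15 concentrations, three replicates each.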

[13] = target: Thyrotropin-releasing hormone receptor (Homo sapiens) (UniProt P34981); experiment: qHTS assay to identify small molecule agonists of the thyrotropin-releasing hormone receptor (TRHR) signaling pathway (AID 1346891; calls by dose curve; also: series mostly up to about 58 µM)
Outline: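 Readout was intracellular calcium fluorescence in TRHR-Hek293 cells. Cells were incubated 18 h, dye-loaded 2 h at 37 °C, and treated with compound in agonist mode.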

[14] = Human pregnane X receptor (PXR) small molecule agonists, qHTS cell viability counter screen (AID 1346977); also: nearly all actives have a fitted effect of over 50% in size
Outline: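 In each well, the PXR reporter HepG2 line was checked for viability: CellTiter-Fluor reagent added 23hr post-dosing, fluorescence read after 1hr incubation at 37C.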

[15] = Caspase-3/7 induction in HepG2 cells by small molecules, qHTS assay (AID 1346978); also: nearly all actives have a fitted effect of over 15% in size
Outline: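 Caspase-3/7 induction was measured by Caspase-Glo 3/7 luminescence (30 min, room temperature) after a 17 hr compound exposure of wild-type HepG2 cells seeded at 2,000 per well and pre-incubated 5 hr.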

[16] = Caspase-3/7 induction in CHO-K1 cells by small molecules, qHTS cell viability counter screen (AID 1346979); also: nearly all actives have a fitted effect of over 35% in size
Outline: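 Following a 5hr settling period, CHO-K1 cells at 1,500 per well received DMSO-dissolved compounds. Cell viability was quantified 16hr later by CellTiter-Fluor fluorescence, measured after 1hr with reagent at 37C.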

[17] = Caspase-3/7 induction in CHO-K1 cells by small molecules, qHTS assay (AID 1346980); also: nearly all actives have a fitted effect of over 15% in size
Outline: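 Luminescent Caspase-Glo 3/7 read (30min, room temperature) quantified apoptosis induction. Cells were wild-type CHO-K1, treated with compound for 17hr at 37 C and 5% CO2.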

[18] = Caspase-3/7 induction in HepG2 cells by small molecules, qHTS cell viability counter screen (AID 1346981); also: series mostly up to about 92 µM; nearly all actives have a fitted effect of over 30% in size
Outline: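 The parent HepG2 line is plated at 2,000 cells per well and rested 5 hr before compound pinning from DMSO stocks. Following a 16-hr treatment at 37 C, a fluorogenic live-cell substrate (CellTiter-Fluor) reports viability after 1 hr.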

[19] = target: Nuclear receptor subfamily 1 group I member 2 (Homo sapiens) (UniProt O75469); experiment: Human pregnane X receptor (PXR) small molecule agonists, qHTS assay (AID 1346982); also: nearly all actives have a fitted effect of over 35% in size
Sequence of Nuclear receptor subfamily 1 group I member 2 (Homo sapiens) (O75469 whole entry, looked up): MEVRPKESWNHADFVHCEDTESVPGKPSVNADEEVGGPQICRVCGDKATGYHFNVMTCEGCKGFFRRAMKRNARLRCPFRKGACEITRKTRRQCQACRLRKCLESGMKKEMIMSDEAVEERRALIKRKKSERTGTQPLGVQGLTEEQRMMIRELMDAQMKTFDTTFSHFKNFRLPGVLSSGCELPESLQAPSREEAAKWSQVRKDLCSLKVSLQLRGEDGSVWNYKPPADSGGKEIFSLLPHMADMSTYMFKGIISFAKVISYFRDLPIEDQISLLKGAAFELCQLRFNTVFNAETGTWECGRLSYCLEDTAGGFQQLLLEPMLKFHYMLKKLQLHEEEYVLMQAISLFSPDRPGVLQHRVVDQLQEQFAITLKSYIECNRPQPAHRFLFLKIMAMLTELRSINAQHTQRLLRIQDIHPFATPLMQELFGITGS
Outline: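 After plating in 5% charcoal-stripped FBS and a 5 hr rest, PXR-Luc HepG2 cells received compounds in DMSO. Following 24 hr at 37 C, ONE-Glo was added and light output read.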

[20] = target: Nuclear receptor subfamily 1 group I member 2 (Rattus norvegicus) (UniProt Q9R1A7); experiment: Rat pregnane X receptor (rPXR) activation by small molecules, qHTS assay (AID 1346983); conditions: rPXR luciferase reporter cells, One-Glo luminescence, 24 h; max activation: active compounds read high; also: nearly all actives have a fitted effect of over 20% in size
Sequence of Nuclear receptor subfamily 1 group I member 2 (Rattus norvegicus) (Q9R1A7 whole entry, looked up): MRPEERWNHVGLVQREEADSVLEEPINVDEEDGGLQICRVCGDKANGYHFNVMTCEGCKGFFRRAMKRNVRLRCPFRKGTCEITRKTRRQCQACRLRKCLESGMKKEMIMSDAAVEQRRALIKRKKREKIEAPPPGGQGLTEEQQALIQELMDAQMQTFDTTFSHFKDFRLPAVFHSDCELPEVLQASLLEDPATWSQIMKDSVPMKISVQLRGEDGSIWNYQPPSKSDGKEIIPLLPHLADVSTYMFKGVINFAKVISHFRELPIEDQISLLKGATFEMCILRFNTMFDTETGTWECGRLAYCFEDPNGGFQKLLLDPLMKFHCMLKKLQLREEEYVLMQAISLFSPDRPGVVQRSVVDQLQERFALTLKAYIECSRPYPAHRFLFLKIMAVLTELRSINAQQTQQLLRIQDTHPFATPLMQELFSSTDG
Outline: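 Luminescent readout (One-Glo luciferase, 30 min room temperature) followed 24 hr compound treatment at 37 C of rPXR cells plated 2,000 per well and preincubated 5hr; qHTS format with compounds delivered in DMSO.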
% is scaled to controls: 0 for no effect and ±100 for the full control effect.

Cc1nc([N+](=O)[O-])cn1-c1ccc([N+](=O)[O-])cc1
inactive: outcome [1] | outcome [2] | outcome [3] | Potency [4] | Potency [5] | Potency [6] | Potency [7] | Potency [8] | outcome [9] | outcome [10] | outcome [11] | outcome [12] | outcome [13] | Potency [14] | outcome [15] | Potency [16] | outcome [17] | Potency [18] | Potency [19]

NC(=O)NNC(N)=O
inactive: outcome [1] | outcome [2] | outcome [3] | Potency [4] | Potency [5] | Potency [6] | Potency [7] | Potency [8] | outcome [9] | outcome [10] | outcome [11] | outcome [12] | outcome [13] | Potency [14] | outcome [15] | Potency [16] | outcome [17] | Potency [18] | Potency [19]

CCCCCCCCCCCCCC(=O)OC
inactive: outcome [1] | outcome [2] | outcome [3] | Potency [4] | Potency [5] | Potency [6] | Potency [7] | Potency [8] | outcome [9] | outcome [10] | outcome [11] | outcome [12] | outcome [13] | Potency [14] | outcome [15] | outcome [17] | Potency [18] | Potency [19]

O=C(O)c1c(Cl)ccc(Cl)c1Cl
inactive: outcome [1] | outcome [2] | outcome [3] | Potency [4] | Potency [5] | Potency [6] | Potency [7] | Potency [8] | outcome [9] | outcome [10] | outcome [11] | outcome [12] | outcome [13] | Potency [14] | outcome [15] | Potency [16] | outcome [17] | Potency [18] | Potency [19]

Cc1ccccc1C(=O)N1CC/C(=N\OS(=O)(=O)O)c2ccc(Cl)cc21
inactive: outcome [1] | outcome [2] | outcome [3] | Potency [4] | Potency [5] | Potency [6] | Potency [7] | Potency [8] | outcome [9] | outcome [10] | outcome [11] | outcome [12] | outcome [13] | Potency [14] | outcome [15] | Potency [16] | outcome [17] | Potency [18] | Potency [19]

CC(C)(C)c1ccc(C=O)cc1
inactive: outcome [1] | outcome [2] | outcome [3] | Potency [4] | Potency [5] | Potency [6] | Potency [7] | Potency [8] | outcome [9] | outcome [10] | outcome [11] | outcome [12] | outcome [13] | Potency [14] | outcome [15] | Potency [16] | Potency [18] | Potency [19]

CC(C)CCCCCCOC(=O)C1CCCCC1C(=O)OCCCCCCC(C)C (configuration not stated)
inactive: outcome [1] | outcome [2] | outcome [3] | Potency [4] | Potency [5] | Potency [6] | Potency [7] | Potency [8] | outcome [9] | outcome [10] | outcome [11] | outcome [12] | outcome [13] | Potency [14] | outcome [15] | Potency [16] | Potency [18] | Potency [19]

CCOC(=O)CC#N
inactive: outcome [1] | outcome [2] | outcome [3] | Potency [4] | Potency [5] | Potency [6] | Potency [7] | Potency [8] | outcome [9] | outcome [10] | outcome [11] | outcome [12] | outcome [13] | Potency [14] | outcome [15] | Potency [16] | outcome [17] | Potency [19]

CCCCC(CC)CNC(=O)CC(C)OC(=O)CCC(=O)O (configuration not stated)
inactive: outcome [1] | outcome [2] | outcome [3] | Potency [4] | Potency [5] | Potency [6] | Potency [7] | Potency [8] | outcome [9] | outcome [10] | outcome [11] | outcome [12] | outcome [13] | Potency [14] | outcome [15] | outcome [17] | Potency [18] | Potency [19]

CC(C)CCC(=O)CCC(C)C
inactive: outcome [1] | outcome [2] | outcome [3] | Potency [4] | Potency [5] | Potency [6] | Potency [7] | Potency [8] | outcome [9] | outcome [10] | outcome [11] | outcome [12] | outcome [13] | Potency [14] | outcome [15] | Potency [16] | outcome [17] | Potency [18] | Potency [19]

Nc1cc(C(=O)O)ccc1Cl
inactive: outcome [1] | outcome [2] | outcome [3] | Potency [4] | Potency [5] | Potency [6] | Potency [7] | Potency [8] | outcome [9] | outcome [10] | outcome [11] | outcome [12] | outcome [13] | Potency [14] | outcome [15] | Potency [16] | Potency [18] | Potency [19]

Cc1cccc(C(=O)O)c1[N+](=O)[O-]
inactive: outcome [1] | outcome [2] | outcome [3] | Potency [4] | Potency [5] | Potency [6] | Potency [7] | Potency [8] | outcome [9] | outcome [10] | outcome [11] | outcome [12] | outcome [13] | Potency [14] | outcome [15] | outcome [17] | Potency [18] | Potency [19]

Nc1ccc(S(=O)(=O)NC(=O)c2ccccc2)cc1
inactive: outcome [1] | outcome [2] | outcome [3] | Potency [4] | Potency [5] | Potency [6] | Potency [7] | Potency [8] | outcome [9] | outcome [10] | outcome [11] | outcome [12] | outcome [13] | Potency [14] | outcome [15] | Potency [16] | outcome [17] | Potency [18] | Potency [19] | max activation [20] -3.91%

CCCCCCCCC(=O)OCC
inactive: outcome [1] | outcome [2] | outcome [3] | Potency [4] | Potency [5] | Potency [6] | Potency [7] | Potency [8] | outcome [9] | outcome [10] | outcome [11] | outcome [12] | outcome [13] | Potency [14] | outcome [15] | Potency [16] | outcome [17] | Potency [19]

CCN(CC)C(=O)C1CN2CCc3cc(OC)c(OC)cc3C2CC1OC(C)=O (configuration not stated)
inactive: outcome [1] | outcome [2] | outcome [3] | Potency [4] | Potency [5] | Potency [6] | Potency [7] | Potency [8] | outcome [9] | outcome [10] | outcome [11] | outcome [12] | outcome [13] | Potency [14] | outcome [15] | Potency [16] | outcome [17] | Potency [18] | Potency [19]

CCCCCCCCCCCCOC(C)=O
inactive: outcome [1] | outcome [2] | outcome [3] | Potency [4] | Potency [5] | Potency [6] | Potency [7] | Potency [8] | outcome [9] | outcome [10] | outcome [11] | outcome [12] | outcome [13] | Potency [14] | outcome [15] | Potency [16] | outcome [17] | Potency [18] | Potency [19]
